Compounds with a hit are over-represented: about 7.4% of the library has one in this group of screens.
SMN2 splice enh = enhancers of SMN2 splice variant expression; Potency, µM (top dose mostly 46.1 µM), inactives show top-dose activity change, positive = activation, most hits filed as activators; 210,000 compounds, 2.8% hits; HEK293 SMN2-luciferase splicing reporter, luminescence, 30-36 h; AID 1458; further: % of control where 0% means no effect; nearly all actives have a fitted effect of over 55% in size
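HEK293 cells carry an SMN2 […]–luciferase reporter in which exon 7 inclusion puts luciferase in frame. Cells were plated 10-12 h before compound addition, then incubated 30-36 h at 37C. ONE-Glo luminescence was read; sodium butyrate at 4.5 mM final served as control.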
KinaseGlo FLuc = blocks Kinase-Glo luciferase, a counter-screen artifact; 200,000 compounds, 0.28% hits; AID 1379; Kinase-Glo luciferase, ATP luminescence, 8 min; Potency, µM (titrated, usually from 38.3 µM), for inactives: top-dose activity change, negative = inhibition, usual class: inhibitors; further: on the % scale 0 is the no-effect control and ±100 the full control effect; nearly all actives have a fitted effect of over 60% in size
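Recombinant Kinase-Glo luciferase, 10 uM ATP (linear range), luciferin; imidazole pH 7.2 / KCl / MgCl2 / Tween / BSA buffer; 8 min RT; luminescence.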
FLuc modulator = counter-screen for miR-21 project: firefly luciferase inhibitors or activators. Potency, µM (top dose mostly 57.5 µM), for inactives: at the highest dose activity change, negative = inhibition, usual class: inhibitors. purified FLuc, Km substrates, luminescence inhibition. 360,000 compounds, 6.9% hits. AID 588342;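 further: plate controls were vehicle for no effect and reference inhibitor for full effect; nearly all actives have a fitted effect of over 55% in size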
Target sequence (P08659 whole entry, looked up): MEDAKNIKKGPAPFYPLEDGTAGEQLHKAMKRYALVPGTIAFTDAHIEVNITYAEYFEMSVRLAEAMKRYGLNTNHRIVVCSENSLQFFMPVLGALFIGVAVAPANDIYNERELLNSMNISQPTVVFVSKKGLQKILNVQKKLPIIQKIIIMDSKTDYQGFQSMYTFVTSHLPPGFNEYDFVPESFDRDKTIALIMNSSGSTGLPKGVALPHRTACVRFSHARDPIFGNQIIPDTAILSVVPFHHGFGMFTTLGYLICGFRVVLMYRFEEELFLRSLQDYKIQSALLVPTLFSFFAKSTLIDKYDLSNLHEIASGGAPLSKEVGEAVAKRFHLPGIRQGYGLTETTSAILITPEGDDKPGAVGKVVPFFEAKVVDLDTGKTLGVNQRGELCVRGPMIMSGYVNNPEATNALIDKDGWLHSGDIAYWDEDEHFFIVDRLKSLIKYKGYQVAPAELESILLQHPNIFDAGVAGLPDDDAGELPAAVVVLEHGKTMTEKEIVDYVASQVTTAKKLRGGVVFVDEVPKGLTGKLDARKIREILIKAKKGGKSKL
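Purified P. pyralis luciferase (10nM final) with 10uM D-luciferin and 10uM ATP (Km levels) in 50mM Tris acetate pH 7.5, 10mM Mg acetate, 0.01% Tween-20, 0.05% BSA; qHTS 6-point titration, ~60 µM downward; luminescence read.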
ELG1 genotoxic = genotoxicity induction in ELG1-luciferase HEK293T cells; HEK293T ELG1-luciferase reporter, luminescence, 16 h; Potency, µM (titrated, usually from 46 µM), inactives show at the top dose activity change, positive = activation, hits mostly activators; 330,000 compounds, 1.3% hits; further: % of control where 0% means no effect; nearly all actives have a fitted effect of over 60% in size
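Genotoxic stress is detected as increased luminescence from luciferase-tagged ELG1 in HEK293T cells, measured with ONE-Glo after a 16 hr treatment at 37 °C.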
Rab9 promoter act = activators of Rab9 promoter. Huh7 Rab9 promoter-luciferase reporter, luminescence, 24 h. Potency, µM (titrated, usually from 9.22 µM), for inactives: top-dose activation, negative = inhibition, usual class: activators. 320,000 compounds, 2.8% hits; further: % of control where 0% means no effect; nearly all actives have a fitted effect of over 60% in size
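Huh7 cells stably carrying a Rab9 promoter-luciferase reporter, 1500 cells per well in OP-MEM I with 10% FBS, treated with compound 24 hours at 37C. Luciferase activity read by luminescence after 10 minutes with Amplite reagent.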
NPC1 promoter act = activates the NPC1 promoter; Huh7 NPC1 promoter luciferase reporter, 24 h; AID 485313; Potency, µM (series often up to 9.22 µM), for inactives: top-dose activation, actives largely listed as activators; 320,000 compounds, 2.4% hits; further: % of control where 0% means no effect; nearly all actives have a fitted effect of over 60% in size
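Cells: Huh7 expressing luciferase under the NPC1 promoter, 1500/well. Seeded 2 h, compound added, incubated 24 h at 37 °C. Luciferase reagent, 10 min ambient, then luminescence.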
The depositor's hits bear a star; ? = inconclusive; . = not tested or not shown; [ ] = remark or other dose. The call rests on the fitted dose curve; in most records, active means well fitted curve in the direction sought with a large enough effect; inconclusive means small, poorly fitted or top-dose-only effect, or another doubt; inactive means no such curve, though single readings can be large; an effect the other way counts as inactive or inconclusive. Potency means the concentration at half of the fitted maximal effect.

SMILES	SMN2 splice enh	KinaseGlo FLuc	FLuc modulator	ELG1 genotoxic	Rab9 promoter act	NPC1 promoter act
CC(C)(C)c1ccc(OCCC(=O)OCC(=O)NC2CCS(=O)(=O)C2)cc1 (stereo not drawn)	.	.	?	0.3%	-5.7%	-4.0%
O=C(NCCc1ccc(F)cc1)c1ccc2c(=O)n3c(nc2c1)CCC3	.	.	?	14.7%	3.55µM*	29.2%
COc1ccc(/C(C)=N/NC(=O)c2nc(C)cc(C)n2)cc1	11.2µM*	-6.2%	23.9µM*	5.62µM*	?	?
Cc1ccc2nc(-c3ccc(NC(=O)COc4ccccc4)cc3)sc2c1	1.26µM*	.	3.01µM*	.	.	.
C/C(=N\N=c1/sc2ccccc2n1C)c1ccccn1	?	-1.4%	16.9µM*	?	?	?
COC(=O)c1ccc(COc2cc(O)c3c(c2)OC(C)(C)CC3=O)cc1	-49.7%	2.4%	15.1µM*	-0.2%	?	20.5%
O=C(COC(=O)c1cccs1)NCc1ccc2c(c1)OCO2	-1.2%	-7.1%	?	-2.1%	-1.0%	3.6%
COc1ccc(NC(=O)c2ccc3c(c2)C(=O)N(CC2CCCO2)C3=O)cc1O (stereo not drawn)	.	.	?	1.8%	-5.7%	1.0%
COc1ccc(C(=O)N2CCN(c3ncnc4c(-c5ccccc5)nsc34)CC2)cc1	-87.3%	4.9%	-1.4%	-2.6%	-5.8%	-4.4%
Cc1cc(C)n(-c2cc(C(C)(C)C)nc3c(-c4ccc(Cl)cc4)cnn23)n1	-7.2%	-2.1%	?	3.2%	6.2%	-3.4%
CN(C)c1ccc(N2CN=C3SCC(=O)N3C2)cc1	-12.2%	-6.6%	10.7µM*	?	6.3%	14.9%
c1ccn2c(SCc3cn4ccsc4n3)nnc2c1	14.1µM*	-7.0%	16.9µM*	?	2.51µM*	?
c1ccc(-c2cn3nc(-c4ccccc4)cnc3n2)cc1	2µM*	-6.4%	0.213µM*	?	0.447µM*	0.631µM*
COc1ccc(OC)c(-c2nn(-c3ccccc3)cc2C(=O)N2CCc3ccccc3C2)c1	.	.	2.1%	-0.1%	1.1%	-1.8%
Cc1ccnn1CCC(=O)N1CCCC(CCC(=O)N2CCN(c3ccccn3)CC2)C1 (stereo not drawn)	.	5.8%	-1.2%	-3.6%	-0.5%	-5.8%
COC(=O)[C@@]1(Cc2ccc(OC)cc2)[C@H]2c3cc(C(=O)N4CCCC4)n(CCc4ccc(OC)c(Br)c4)c3C[C@H]2CN1C(=O)c1ccccc1	-28.0%	-1.9%	.	.	.	.
O=C1c2ccccc2C(O)(c2ccccc2)N1c1ccncc1 (stereo not drawn)	.	.	0.5%	-3.3%	-7.4%	-10.5%
CCOC(=O)CC1CCCCN1C(=O)c1ccc2oc(CCc3ccccc3)nc2c1 (stereo not drawn)	.	.	?	1.8%	17.1%	4.8%
NS(=O)(=O)c1ccc(CCNC(=O)c2cccc([N+](=O)[O-])c2)cc1	-7.0%	5.6%	0.1%	-5.4%	-11.8%	-3.1%
O=C(CN1C(=O)C(c2ccc(F)cc2)=NC12CCCCCC2)Nc1ccc(F)c(Cl)c1	9.7%	.	3.1%	.	.	.
O=C(C1CCCN(Cc2ccccc2Cl)C1)N1CCCCC1 (stereo not drawn)	.	.	2.0%	-3.2%	-6.8%	-7.0%
O=c1c2oc3nc4c(cc3c2ncn1CCCc1ccccc1)CCCC4	.	.	23.9µM*	14.1%	?	24.4%
Nc1ccc2nc(SCc3ccccc3F)sc2c1	.	.	1.69µM*	?	?	25.9%
Cc1nn(-c2ccccc2)c(OC(=O)C(C)C)c1Sc1ccc(Cl)cc1	1.1%	.	13.5µM*	.	.	.
C[C@@H]1Oc2ccccc2C=C1/C=C/C(=O)O	18.1%	-0.9%	.	.	.	.
SMILES	SMN2 splice enh	KinaseGlo FLuc	FLuc modulator	ELG1 genotoxic	Rab9 promoter act	NPC1 promoter act
CN(C)C(=O)CSc1nnc(C23CC4CC(CC(C4)C2)C3)o1	?	0.0%	?	9.2µM*	3.16µM*	?
Cc1ccc(C(=O)N/N=C\c2cccc(OC(=O)c3cccc(F)c3)c2)cn1	.	.	8.49µM*	17.8%	-0.6%	4.3%
O=C(Nc1ccncc1)c1ccc2ncsc2c1	.	.	-18.2%	?	19.1%	24.9%
CCCC(=O)Nc1ccc(NC(=O)c2cccc(OC)c2)cn1	.	.	-15.2%	-3.4%	12.7%	-3.8%
O=C(CSc1nncs1)Nc1ccc(Cl)cn1	16.8%	2.0%	-0.3%	-2.1%	-0.4%	7.2%
Cc1ccc2scc(N3CCCCC3C)c(=O)c2c1 (stereo not drawn)	.	.	0.953µM*	.	.	.
O=[N+]([O-])c1ccccc1/C=C/c1ccc2ccccc2n1	.	.	2.13µM*	?	3.98µM*	3.55µM*
Cc1ccccc1-c1noc(-c2nnn(-c3ccccc3C)c2N)n1	.	.	-10.8%	.	.	.
CN(C)c1ccc(/C=N/NC(=O)COc2ccccc2)cc1	15.2%	-0.6%	19µM*	7.0%	19.7%	9.3%
CCOc1ncccc1C(=O)OCC(=O)c1ccccc1	9.1%	-8.6%	?	-0.8%	-2.9%	-2.8%
Cc1cccc(OCC(=O)N(Cc2sccc2C)C2CCS(=O)(=O)C2)c1 (stereo not drawn)	-0.8%	.	-0.1%	.	.	.
CC(C)(C)C(=O)CN1C(=O)NC(C)(Cc2ccc3c(c2)OCO3)C1=O (stereo not drawn)	.	.	-2.6%	10.8%	7.1%	1.6%
O=c1oc(-c2cccc(S(=O)(=O)N3CCOCC3)c2)nc2ccccc12	10.0%	-1.6%	-12.6%	-21.1%	-5.6%	2.3%
COc1cccc(/C=N/Nc2ccc([N+](=O)[O-])cn2)c1O	.	.	0.757µM*	2.59µM*	-25.2%	-23.4%
Cc1ccc(C)c(CNS(=O)(=O)c2c(C)[nH]c(C)c2C(=O)N2CCCCC2)c1	.	.	1.6%	-0.8%	13.8%	-0.3%
O=c1c2ccccc2nnn1CSc1ccccc1F	10µM*	-9.5%	2.69µM*	?	0.891µM*	1.26µM*
CC(C)(C)c1ccc(C(=O)NCC(=O)N/N=C/c2ccccc2OCC(=O)O)cc1	5.7%	0.8%	16.9µM*	4.6%	-0.5%	0.3%
COc1cc(C)ccc1OCc1cc(C(=O)N2CCCCCC2)no1	.	.	?	1.6%	22.0%	17.7%
CC(=C\c1ccccc1)/C=C1/SC(=O)N(CCCC(=O)Nc2ccc(C(=O)O)cc2)C1=O	8.2%	1.4%	16.9µM*	?	2.5%	17.2%
Nc1ccc(Oc2ccc3c(c2)C(=O)N(CC2CCCO2)C3=O)cc1 (stereo not drawn)	.	.	9.53µM*	?	?	?
Cc1ccc(-c2noc(-c3cccnc3NCc3ccco3)n2)cc1	.	.	-13.5%	.	.	.
N#C/C(=C\c1ccc(O)c([N+](=O)[O-])c1)c1nc2ccccc2s1	-57.8%	-4.1%	13.5µM*	-8.7%	0.2%	-1.6%
CCOc1cc(C(=O)CCC(=O)OCC(=O)Nc2ccc(C)c(S(=O)(=O)N(C)C)c2)ccc1O	-6.5%	0.2%	19µM*	13.6%	0.1%	5.4%
